Experimental findings from PubChem BioAssay (EPA / NIEHS) are described below.

The nature of test [1]: CCTE_Mundy_HCI_hNP1_Casp3_7: CCTE's Caspase-Glo 3/7 Assay in human neuroprogenitor cells for Apoptosis, Mundy Lab (AID 2284240). In outline: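 Apoptosis is scored by activated caspase-3/7 luminescence in WA09-derived neural progenitor cells, measured 26.5 h after chemical dosing. Values represent gain of signal relative to DMSO vehicle.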
Test [2] is described as follows: CCTE_Mundy_HCI_Cortical_Synap_Neur_Matur_NeuronCount: CCTE's Synaptogenesis and Neurite Maturation Assay in rat cortical cells for Neuron Count, Mundy Lab (AID 2284242; active = hit-call score of the fitted dose curve at least 0.9, where 1 is the maximum). In outline:
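Measured at DIV 12: fluorescently labelled neurons (Hoechst nuclei, MAP2) in rat primary cortical cultures, counted by high-content imaging. AraC suppressed glia from DIV 5; DMSO served as negative control.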

A short description of test [3]: CCTE_Mundy_HCI_Cortical_NOG_BPCount: CCTE's Neurite Outgrowth Assay in rat cortical cells for Branch Point Count, Mundy Lab (AID 2284237). The essentials:
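Measured 50.33 h after dosing, this morphology endpoint uses rat primary cortical cultures labelled for betaIII-tubulin. Branch points are quantified by high-content imaging, with DMSO as negative control and baseline.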

Test [4] can be described thus: IUF_NPC2c_oligodendrocyte_migration_120hr: Leibniz Research Institute for Environmental Medicine (IUF) 120-hour Neural Progenitor Cell Migration Assay for Oligodendrocyte Migration (NPC2c) (AID 2284297).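 Also: O4-positive oligodendrocyte migration distance divided by radial glia migration distance.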 In outline: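 Primary hNPC spheres migrating on extracellular matrix, exposed five days to a 7-point dilution series with solvent control. Oligodendrocyte migration was scored by high-content imaging of O4 immunostaining and expressed relative to radial glia distance.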

Test [5] can be described thus: IUF_NPC2a_radial_glia_migration_120hr: Leibniz Research Institute for Environmental Medicine (IUF) 120-hour Neural Progenitor Cell Migration Assay for Radial Glia Migration (NPC2a) (AID 2284298). In outline:
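In this multiplexed test, fetal hNPC spheres migrate radially on poly-D-lysine/laminin in N2 medium (37C, 5% CO2, pH 7.2-7.6) under continuous compound exposure over five days. Migration is scored at 120 h from automated Hoechst nuclear imaging.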

Test [6] is described as follows: IUF_NPC2a_radial_glia_migration_72hr: Leibniz Research Institute for Environmental Medicine (IUF) 72-hour Neural Progenitor Cell Migration Assay for Radial Glia Migration (NPC2a) (AID 2284299). The essentials: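 Spheres of human primary neural progenitors migrate on poly-D-lysine/laminin under compound exposure at 37C, 5% CO2. The 72 h radial glia migration distance comes from brightfield images, measured manually.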

A short description of test [7]: IUF_NPC2b_neuronal_migration_120hr: Leibniz Research Institute for Environmental Medicine (IUF) 120-hour Neural Progenitor Cell Migration Assay for Neuron Migration (NPC2b) (AID 2284300). The essentials:
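Neurons identified by TUBB3 immunostaining and Hoechst nuclei; migration distance measured automatically on fixed wells at 120 h, normalized to glia migration. Exposure spanned five days of differentiation in N2 medium, seven test concentrations.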

The nature of test [8]: IUF_NPC3_neuronal_differentiation_120hr: Leibniz Research Institute for Environmental Medicine (IUF) 120-hour Neuronal Differentiation Assay (NPC3) (AID 2284301). In outline: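 Value is percent TUBB3-positive neurons among Hoechst-stained nuclei in the migration area, scored by trained CNN after 120 h differentiation. Primary hNPC spheres on poly-D-lysine/laminin, N2 medium, continuous dosing from day 0, half-refeed day 3; DMSO reference.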

Test [9] can be described thus: CCTE_Mundy_HCI_Cortical_NOG_NeuronCount: CCTE's Neurite Outgrowth Assay in rat cortical cells for Neuron Count, Mundy Lab (AID 2284236; active = hit-call score of the fitted dose curve at least 0.9, where 1 is the maximum;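 also: neurons counted by imaging betaIII-tubulin and Hoechst stained cortical cells; cells exposed to compound for about 48 hours before fixation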). The essentials: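 Read-out: neuron number by high-content imaging of betaIII-tubulin (Alexa Fluor-488) and Hoechst-labelled rat primary cortical cells.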
Test [10] can be described thus: CCTE_Mundy_HCI_hNP1_CellTiter: CCTE's Cell Titer-Glo 2 Assay in human neuroprogenitor cells for Viability, Mundy Lab (AID 2284241; active = hit-call score of the fitted dose curve at least 0.9, where 1 is the maximum). The essentials: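 Human neural progenitor cells (hNP1, WA09-derived) were plated on poly-L-ornithine/laminin and grown 40 to 44 hours at 37 °C, 5% CO2 before chemical addition. Twenty-four hours later, ATP was measured by CellTiter-Glo luminescence; loss of signal versus DMSO indicates reduced viability.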
On the technique in general: In ATP-based viability assays light output follows the ATP content of the culture.

Records with an inconclusive call do not appear. Calls of active or inactive are those of the source. The calls were made as follows, unless noted: active = hit-call score of the fitted dose curve at least 0.9, where 1 is the maximum; inactive = score below 0.9.

For the compound `O=c1[nH]cc(F)c(=O)[nH]1`, the half-maximal activity concentration (AC50) in test [1] was 23.8 µM (active). Besides, in [2], the call was inactive.

As for `C[Si]1(C)O[Si](C)(C)O[Si](C)(C)O[Si](C)(C)O1`, the compound was classed as inactive in test [3], in test [1], in test [4], in test [5], in [6] and in [7]. Also, the outcome in test [8] was inactive.

Regarding `CCCc1cc(=O)[nH]c(=S)[nH]1`, the compound was called inactive in [9], in test [1] and in [2].

With `OC[C@@H](O)[C@@H](O)[C@H](O)[C@H](O)CO`, the call in [3], in test [1], in [2], in test [4], in [5] and in [6] was inactive. Further, the call in test [7] and in [8] was inactive.

Regarding `CC(=O)Oc1ccccc1C(=O)O`, the call in test [3], in [1], in [10], in test [4], in [5] and in test [6] was inactive. Also, the compound was classed as inactive in test [7] and in test [8].

The AC50 is the concentration giving half of the maximal activity seen.
